# In publication PMC11062922 (Nature Chemical Biology, 2023):
# Read-outs that look alike come from different tables or passages of the source.
# Columns and labels:
# AAK1 = system: AAK1; set-up: species or system human, MV4-11 + K-562 + COLO205 + SK-N-BE2 + OVCAR-8; conditions: read-out: apparent Kd, compound concentrations: 100 nM and 1000 nM (sheet 'Samples'), n = 1
# Q6ZSR9 = Q6ZSR9 (human, UniProt Q6ZSR9); set-up: species or system MV4-11 + K-562 + COLO205 + SK-N-BE2 + OVCAR-8; conditions: read-out: apparent Kd, compound concentrations: 100 nM and 1000 nM (sheet 'Samples'), n = 1
# Chain of Q6ZSR9 (Q6ZSR9 whole entry, looked up): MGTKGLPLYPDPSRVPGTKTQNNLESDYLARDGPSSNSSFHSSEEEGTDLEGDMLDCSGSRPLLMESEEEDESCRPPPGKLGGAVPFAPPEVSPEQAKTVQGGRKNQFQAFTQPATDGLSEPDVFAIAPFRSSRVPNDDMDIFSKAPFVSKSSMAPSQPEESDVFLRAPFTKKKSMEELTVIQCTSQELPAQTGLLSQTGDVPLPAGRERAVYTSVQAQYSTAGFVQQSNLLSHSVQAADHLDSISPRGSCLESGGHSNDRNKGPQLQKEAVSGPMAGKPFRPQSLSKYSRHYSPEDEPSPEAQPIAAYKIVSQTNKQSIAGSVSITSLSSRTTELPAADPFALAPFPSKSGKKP
# CLK1 = system: CLK1; set-up: species or system human, MV4-11 + K-562 + COLO205 + SK-N-BE2 + OVCAR-8; conditions: read-out: apparent Kd, compound concentrations: 100 nM and 1000 nM (sheet 'Samples'), n = 1
# CLK4 = system: CLK4; set-up: species or system human, MV4-11 + K-562 + COLO205 + SK-N-BE2 + OVCAR-8; conditions: read-out: apparent Kd, compound concentrations: 100 nM and 1000 nM (sheet 'Samples'), n = 1
# CSNK2A1;CSNK2A3 = system: CSNK2A1;CSNK2A3; set-up: species or system human, MV4-11 + K-562 + COLO205 + SK-N-BE2 + OVCAR-8; conditions: read-out: apparent Kd, compound concentrations: 100 nM and 1000 nM (sheet 'Samples'), n = 1
# CSNK2A2 = system: CSNK2A2; set-up: species or system human, MV4-11 + K-562 + COLO205 + SK-N-BE2 + OVCAR-8; conditions: read-out: apparent Kd, compound concentrations: 100 nM and 1000 nM (sheet 'Samples'), n = 1
# ABL1 = system: ABL1; set-up: species or system human, MV4-11 + K-562 + COLO205 + SK-N-BE2 + OVCAR-8; conditions: read-out: apparent Kd, compound concentrations: 100 nM and 1000 nM (sheet 'Samples'), n = 1
# ABL2 = system: ABL2; set-up: species or system human, MV4-11 + K-562 + COLO205 + SK-N-BE2 + OVCAR-8; conditions: read-out: apparent Kd, compound concentrations: 100 nM and 1000 nM (sheet 'Samples'), n = 1
# BCR = system: BCR; set-up: species or system human, MV4-11 + K-562 + COLO205 + SK-N-BE2 + OVCAR-8; conditions: read-out: apparent Kd, compound concentrations: 100 nM and 1000 nM (sheet 'Samples'), n = 1
# GAK = system: GAK; set-up: species or system human, MV4-11 + K-562 + COLO205 + SK-N-BE2 + OVCAR-8; conditions: read-out: apparent Kd, compound concentrations: 100 nM and 1000 nM (sheet 'Samples'), n = 1
# RET = system: RET; set-up: species or system human, MV4-11 + K-562 + COLO205 + SK-N-BE2 + OVCAR-8; conditions: read-out: apparent Kd; compound concentrations: 100 nM and 1000 nM (sheet 'Samples'), CATDS: 4.9371716156535399E-2; n = 1
# RIPK2 = system: RIPK2; set-up: species or system human, MV4-11 + K-562 + COLO205 + SK-N-BE2 + OVCAR-8; conditions: read-out: apparent Kd, compound concentrations: 100 nM and 1000 nM (sheet 'Samples'), n = 1
# RIPK3 = system: RIPK3; set-up: species or system human, MV4-11 + K-562 + COLO205 + SK-N-BE2 + OVCAR-8; conditions: read-out: apparent Kd, compound concentrations: 100 nM and 1000 nM (sheet 'Samples'), n = 1
smiles,measurement,setting,value
COc1ccc(CNC(=O)NC2CCN(c3ccnc(Nc4cc(OC)c(OC)c(OC)c4)n3)C2)cc1 (stereo not drawn) [GSK1379748A],potency estimated from few doses,AAK1; CATDS: 0.347671640618193,1680 nM
same,potency estimated from few doses,Q6ZSR9; CATDS: 0.34499454920455003,1710 nM
COc1cc(Nc2nccc(N3CCC(NC(=O)c4cccc(C#N)c4)C3)n2)cc(OC)c1OC (stereo not drawn) [GSK1379751A],potency estimated from few doses,AAK1; CATDS: 0.20949591044902,786 nM
same,potency estimated from few doses,Q6ZSR9; CATDS: 0.206433255862257,810 nM
Cn1cc(C2=C(c3cn(CCCO)c4ccccc34)C(=O)NC2=O)c2ccccc21 [RO0317377-000],potency estimated from few doses,AAK1; CATDS: 0.115071291343016,1300 nM
same,potency estimated from few doses,Q6ZSR9; CATDS: 0.107617362332997,1540 nM
O=C1N=C(NCCc2ccccc2F)S/C1=C\c1ccc2ncccc2c1 [RO4498483-000],potency estimated from few doses,AAK1; CATDS: 8.5407630700809506E-2,957 nM
same,potency estimated from few doses,CLK1; CATDS: 0.138137656029612,347 nM
same,potency estimated from few doses,CLK4; CATDS: 9.8466136533641502E-2,675 nM
same,potency estimated from few doses,CSNK2A1;CSNK2A3; CATDS: 0.15223513812582401,295 nM
same,potency estimated from few doses,CSNK2A2; CATDS: 0.14884656797599799,306 nM
same,potency estimated from few doses,Q6ZSR9; CATDS: 8.1205084555915505E-2,1100 nM
Cc1ccc(O)cc1Nc1ccnc2cc(-c3ccccn3)ccc12.Cl [GW440139A],potency estimated from few doses,ABL1; CATDS: 2.9086276614824699E-2,609 nM
same,potency estimated from few doses,ABL2; CATDS: 3.5730235281971501E-2,238 nM
same,potency estimated from few doses,BCR; CATDS: 6.7644332106689603E-2,40.7 nM
same,potency estimated from few doses,GAK; CATDS: 4.3663241287780298E-2,121 nM
same,potency estimated from few doses,RET,85.8 nM
same,potency estimated from few doses,RIPK2; CATDS: 3.9139887822916601E-2,171 nM
same,potency estimated from few doses,RIPK3; CATDS: 4.4642127518175201E-2,114 nM
O=C1N=C(NCCc2cccc(F)c2)S/C1=C\c1ccc2ncccc2c1 [RO4508344-000],potency estimated from few doses,AAK1; CATDS: 0.102414054055007,806 nM
same,potency estimated from few doses,CLK1; CATDS: 0.18459427931802,278 nM
same,potency estimated from few doses,CLK4; CATDS: 0.11348899784144,644 nM
same,potency estimated from few doses,CSNK2A1;CSNK2A3; CATDS: 0.10848766260937499,709 nM
same,potency estimated from few doses,CSNK2A2; CATDS: 0.12392603207531599,541 nM
same,potency estimated from few doses,Q6ZSR9; CATDS: 9.5289389413805506E-2,958 nM
COc1cccc(-n2ncc3c(N/N=C/c4ccc(C(=O)NCCN(C)C)cc4)ncnc32)c1.Cl [GW784307A],potency estimated from few doses,ABL1; CATDS: 7.2174093506066003E-2,114 nM
same,potency estimated from few doses,ABL2; CATDS: 3.8634429049696897E-2,479 nM
same,potency estimated from few doses,BCR; CATDS: 0.110130424240114,53.4 nM
same,potency estimated from few doses,CLK1; CATDS: 2.9878019560437799E-2,1060 nM
same,potency estimated from few doses,CLK4; CATDS: 3.0333782570854902E-2,1010 nM
same,potency estimated from few doses,CSNK2A1;CSNK2A3; CATDS: 5.2102189470279198E-2,227 nM
same,potency estimated from few doses,CSNK2A2; CATDS: 8.6711561514054597E-2,80.9 nM
same,potency estimated from few doses,GAK; CATDS: 2.92049494926887E-2,1160 nM
COc1ccccc1CCNC1=NC(=O)/C(=C/c2ccc3ncccc3c2)S1 [RO4503316-000],potency estimated from few doses,AAK1; CATDS: 8.9875957971869994E-2,1540 nM
same,potency estimated from few doses,CLK1; CATDS: 0.207972147405552,120 nM
same,potency estimated from few doses,CLK4; CATDS: 0.25242389415209998,86.4 nM
same,potency estimated from few doses,CSNK2A1;CSNK2A3; CATDS: 0.132518653833052,327 nM
same,potency estimated from few doses,CSNK2A2; CATDS: 0.17333569062509099,171 nM
same,potency estimated from few doses,Q6ZSR9; CATDS: 9.2411068480935804E-2,1310 nM
NC(=O)c1cccc(Nc2nccc(Nc3cccc4[nH]ncc34)n2)c1 [GW782612X],potency estimated from few doses,ABL1; CATDS: 3.3551530123454902E-2,1900 nM
same,potency estimated from few doses,ABL2; CATDS: 4.6849720703519497E-2,629 nM
same,potency estimated from few doses,BCR; CATDS: 5.7731069178064698E-2,381 nM
same,potency estimated from few doses,CLK1; CATDS: 3.6631639688053302E-2,1340 nM
same,potency estimated from few doses,CLK4; CATDS: 4.0513674478844103E-2,951 nM
same,potency estimated from few doses,CSNK2A2; CATDS: 3.4795292983427199E-2,1630 nM
same,potency estimated from few doses,GAK; CATDS: 4.0699733875589103E-2,937 nM
same,potency estimated from few doses,RIPK2; CATDS: 7.1079405795032996E-2,247 nM
O=C1N=C(N[C@@H](CO)c2ccccc2)S/C1=C\c1ccc2ncccc2c1 [RO4554340-000],potency estimated from few doses,AAK1; CATDS: 0.158998542924943,1190 nM
same,potency estimated from few doses,CLK1; CATDS: 0.44812709075051699,156 nM
same,potency estimated from few doses,CLK4; CATDS: 0.232280366030543,478 nM
same,potency estimated from few doses,Q6ZSR9; CATDS: 0.16133585717123999,1140 nM
COc1cc(Nc2ccnc3cc(-c4ccncc4)ccc23)cc(OC)c1OC.Cl [GW494610A],potency estimated from few doses,ABL1; CATDS: 2.4379025884203698E-2,1070 nM
same,potency estimated from few doses,ABL2; CATDS: 2.97420098626874E-2,523 nM
same,potency estimated from few doses,BCR; CATDS: 4.8840213207685099E-2,133 nM
same,potency estimated from few doses,GAK; CATDS: 0.18484170134518799,10.7 nM
same,potency estimated from few doses,RIPK2; CATDS: 0.24490143470797801,7.12 nM
same,potency estimated from few doses,RIPK3; CATDS: 2.5857205413597002E-2,848 nM
